Test results published in the supplement of paper PMC6555819.

Legend:
Assay in all cases: PBM binding z-score (relative to random genomic background probes); higher = stronger binding; sequences stand for … in GC…GCGATTGACAGCGTAGAATGAAGG
[1] = tested on: PPARg:RXRa DBDmut IVT, anti-RXR (DBD mutation: RXRa K156A/R161A, NR concentration 270 nM, RXRa partner concentration 90 nM)
Outline: (§1)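 Custom Agilent 4×180K protein-binding microarrays carried double-stranded probes, each with a 34-nt variable region. These regions held direct-repeat seeds, single-nucleotide variants, half-site ablations and random human genomic background sequences. Ligand-free nuclear receptor dimers were incubated on the arrays for 1 h, antibodies against each partner (one per run) detected binding, and scanned fluorescence was regression-normalized. Binding z-scores take the random background probes as reference.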

[2] = tested on: PPARg:RXRa IVT, anti-PPARg (NR concentration 270 nM, RXRa partner concentration 90 nM)
Outline: as §1

[3] = tested on: PPARg DBDmut:RXRa IVT, anti-PPARg (DBD mutation: PPARg1 K132A/R137A, NR concentration 270 nM, RXRa partner concentration 90 nM)
Outline: as §1

[4] = tested on: PPARg DBDmut IVT, anti-PPARg (DBD mutation: PPARg1 K132A/R137A, NR concentration 270 nM)
Outline: as §1

[5] = tested on: PPARg homodimer (NR concentration 180 nM)
Outline: as §1

[6] = tested on: PXR:RXRa (NR concentration 270 nM, RXRa partner concentration 90 nM)
Outline: as §1

[7] = tested on: PXR homodimer (NR concentration 270 nM)
Outline: as §1

[8] = tested on: RARa:RXR (NR concentration 270 nM, RXRa partner concentration 90 nM)
Outline: as §1

[9] = tested on: RARa homodimer (NR concentration 270 nM)
Outline: as §1

[10] = tested on: RARb:RXRa (NR concentration 270 nM, RXRa partner concentration 90 nM)
Outline: as §1

Sequence | PBM binding z-score [1] | PBM binding z-score [2] | PBM binding z-score [3] | PBM binding z-score [4] | PBM binding z-score [5] | PBM binding z-score [6] | PBM binding z-score [7] | PBM binding z-score [8] | PBM binding z-score [9] | PBM binding z-score [10]
ACTAGCAGACCAAGGGTCACTCAAGATTAGTCCG | 0.108 | 1.84 | 0.151 | -0.38 | 1.55 | 2.8 | -0.1 | 3.46 | 1.31 | 3.28
GGAACGAGGGCAAGTTGATAGAAGAGTTTGATGG | 3.6 | 2.75 | -0.45 | 0.0544 | 0.482 | 0.801 | 0.693 | 0.45 | 0.336 | 2.64
GGTACGAGGGCAAGTTGATAGCAGAGTTTGATGG | 2.1 | 1.59 | -0.734 | -1 | 0.42 | 1.06 | 0.796 | 0.502 | 0.101 | 2.75
TAGCCTTGGTCATGGGCCAGTATACCACGCGAAC | -1.28 | 0.113 | -0.568 | -0.717 | -0.713 | -0.329 | -0.952 | -0.342 | -1.21 | 0.734
GCGACTTGGGCATCAGCAGGTTACCATAACTTAA | -0.319 | -0.238 | -1.02 | -0.802 | -0.13 | -0.0644 | -0.495 | 0.232 | -0.904 | 0.00104
TTACCAAGGTGAGCTGAGATCGTTGATCCAACTC | 1.12 | 1.5 | -0.91 | -0.653 | -1.58 | 0.00925 | -1.19 | -0.376 | -1.19 | 0.893
CGAACTAGGACATTGACAGGACAGTGAATAGTAA | 4.34 | 3.36 | 1.39 | 0.241 | 0.296 | -0.136 | 0.135 | -0.244 | -0.0168 | 0.136
CCGAGTGGGGCAGAAAGGTTACCATACCATCCGG | 1.16 | 1.76 | -1.17 | -1.29 | 0.799 | 1.05 | 0.126 | 1.5 | -0.131 | 1.63
CCTACTGGGCCACGAAAAGTCATTGATTCAGTGA | 5.95 | 5.51 | -0.0211 | -0.417 | 0.0392 | -0.419 | -0.579 | -0.211 | -0.346 | 0.629
GTTGCTAGGTCAGGTTGGTCAGCTAACGGGTACG | 2.88 | 3.16 | 0.283 | -0.614 | 1.29 | 0.651 | 0.178 | 0.933 | 0.798 | 3.4
AGAACGATGGCACGCTGAGTTGATAGCAGAGTAG | -0.571 | -0.274 | 0.264 | -0.833 | 0.102 | -0.552 | -0.384 | -0.792 | -0.387 | -0.628
CAAACTAGGTCACCGGAAGGTCAACGTCCGCATG | 8.78 | 8.78 | 2.66 | 1.2 | 6.53 | 5.79 | 1.29 | 7.37 | 2.46 | 5.38
TCTGCTAGGTCAACGATGATCAGCTAATCTGCTA | 4.26 | 4.06 | 0.35 | 0.888 | 0.451 | 0.896 | -0.713 | 1.77 | -0.998 | 3.99
GCATATAGGTAATACAAGGTGAAAGTTCGATTGT | 3.93 | 3.61 | 1.22 | 1.17 | 1.2 | 1.86 | 0.639 | 2.6 | 1.1 | 0.778
CCAGACAGATGAGAAGGTAACTCAGCCTCGATTA | 0.125 | -0.374 | 0.361 | -0.388 | 1.08 | -0.297 | 0.323 | -0.00624 | 1.43 | -0.0941
CATCCAAGGTCAGAGAGGTCAGTGAATGCCGAGT | 2.91 | 3.85 | 0.635 | -0.591 | 4.41 | 6.17 | 12 | 5.72 | 3.06 | 5.38
GCTATTAGTTGAAAGGGCAATCGAATGATTCTCG | 0.456 | 1 | -0.234 | 0.628 | 1.15 | 0.658 | 0.0729 | 1.25 | 0.589 | 1.74
TAGCCTAGGACATGGGCCAGTATACCACGCGAAC | -1.18 | -0.594 | -0.263 | -0.978 | -0.814 | -0.387 | -0.477 | -0.815 | -0.515 | 0.0238
TTGCCAAGGTGAAGGTCGTTGATCCCTCTGTAGA | 1.25 | 2.3 | -1.04 | -0.656 | 0.119 | 1.21 | -0.362 | 1.6 | -0.87 | 2.08
CGTCCAAGGTCAATGCTAGGTCGGTGAAAGCATT | 3.27 | 3.65 | -0.723 | -0.78 | 1.98 | 3.86 | 0.759 | 4.18 | 0.419 | 4.95
TCTTGTAGCTCAAAGGTTAAGAAAGCCGAAGCCT | 1.21 | 1.99 | 0.0313 | -0.321 | 0.397 | 1.27 | -0.227 | 1.83 | -0.437 | 1.61
TCATAGAGGTAAAGGTGAAAGTCGAACGATATGA | 2.03 | 3.05 | 0.77 | 0.323 | 0.369 | 1.15 | -0.365 | 2.03 | 0.137 | 2.19
CAAACTAGGTCACGAAAGGTCAATGTCGAATGAC | 8.46 | 9.35 | 5.05 | 3.62 | 4.79 | 6.78 | 1.92 | 7.1 | 1.91 | 5.86
GCTAGTTGGTCAGTAAAAGGTCACACCCCGGTCG | 0.618 | 2.91 | -0.641 | -0.291 | 3.31 | 4.6 | 0.747 | 5.06 | 0.952 | 4.21

Sequence | PBM binding z-score [1] | PBM binding z-score [2] | PBM binding z-score [3] | PBM binding z-score [4] | PBM binding z-score [5] | PBM binding z-score [6] | PBM binding z-score [7] | PBM binding z-score [8] | PBM binding z-score [9] | PBM binding z-score [10]
TTACCAAGGTGAAGGTCCTTGATCCCTCTGTAGA | 1.64 | 2.67 | -0.58 | -0.0809 | -0.00432 | 0.544 | -0.323 | 1.01 | -0.146 | 1.75
ACTAGCAGGCCAAGGCTCACTCAAGATTAGTCCG | 1.13 | 0.144 | -0.648 | -0.572 | -0.478 | -0.766 | -0.282 | -0.478 | -0.56 | 0.257
AATACAGGGTCACTAGGCCGGAGTAGGTACGAAT | 3.1 | 5.05 | 0.885 | 0.938 | 1.34 | 2.98 | 0.306 | 3.81 | -0.208 | 3.97
TGTCAAAGTTCAAAAGTAACGTAAGTATCCACAC | -0.0254 | 3.6 | 1.92 | 2.39 | 1.89 | 4.46 | 3.74 | 3.65 | 1.1 | 4.6
AGAACGAGGGCACGCTGCGTTGATAGCAGAGTAG | 4.17 | 3.95 | 0.425 | -0.427 | 0.0277 | 0.123 | -0.527 | 0.344 | -0.962 | 2.52
TAGCCTAGGTCATGGGGCAGTATACCACGCGAAC | 1.45 | 3.74 | 0.479 | 0.305 | 1.67 | 1.78 | -0.439 | 3.21 | -0.03 | 3.79
ACTCGTAGGACAAAGGTCAGAGCTACGCCAGTGA | 1.2 | 3.67 | 0.241 | 0.756 | 4.17 | 3.73 | 0.25 | 4.94 | 1.41 | 4.18
GGAACGAGAGCATTCGAGTTGATAGCATGGCGAT | 0.00852 | -0.503 | -0.558 | -0.483 | -1.19 | 0.237 | -0.766 | -0.817 | -0.746 | -0.633
TGATATAGGTAAACAGGTGAAAGTCCGTAAGTTA | 5.35 | 5.64 | 1.01 | 0.48 | 0.911 | 0.29 | 0.346 | 0.703 | 1.11 | 0.511
TCTCGGTGGACACGAAAGGTCAGAGCTCGACATC | 1.22 | 1.82 | -0.273 | -0.543 | 3.39 | 3.87 | 0.441 | 4.59 | -0.0957 | 3.86
TCTCGGAGGACACGATGGTCAGAGCTTTCCAGAG | 1.01 | -0.167 | -0.797 | -0.992 | -1.04 | -0.421 | -0.66 | -0.201 | -0.829 | 1.51
CGTCCAGGGTCAGAGAGGTCAGTGAATGCCGAGT | 1.59 | 2.32 | -0.324 | -0.926 | 3.95 | 6.01 | 9.1 | 5.52 | 1.6 | 4.77
TGAATGAGGTTATAAGATCAGGGATCGTTGCAAA | 0.979 | 1.86 | 1.31 | 0.477 | 0.305 | 0.783 | 0.0722 | 1.24 | 0.256 | 0.862
TTACCAAGGTGAGCTGAGGTCGTTGCTCCAACTC | 1.08 | 2.12 | -0.398 | -1.21 | -0.419 | 4.75 | 0.304 | 1.6 | -0.876 | 1.74
TCTGCTAGGTCAGTTGGTCAGGTAACGAGCTGCC | 2.56 | 3.24 | 0.0917 | 0.385 | 0.478 | 0.0993 | -0.744 | 0.735 | -0.871 | 3.3
ATCTCTAGGTAACAAGTTTAGTGAAAGAGAGGAC | 3.18 | 2.92 | 1.24 | 1.38 | 1.04 | 0.591 | 0.703 | 0.429 | 0.873 | 0.574
CCTTACGGGACACTCCAGGTTATAGCATCGGAGT | 0.616 | 0.708 | -0.0587 | -0.578 | 0.252 | 0.0254 | 0.23 | 0.561 | -0.181 | 0.356
ATACCAAGGTGATCGTGGGGTCGTTGATACTAAC | 0.765 | 1.54 | 0.837 | 0.583 | 1.5 | 3.05 | 1.11 | 2.65 | 0.577 | 1.33
CCTAGCAGGCCAATCTGGGTCACTTAAGGCTTGA | 4.27 | 5.04 | 0.275 | -0.588 | 1.03 | 1.16 | -0.589 | 1.62 | -0.727 | 1.55
CGAAGTAGGTCAAGGACAGTGAATCTCCGCACGC | 8.4 | 8.73 | 5.06 | 1.85 | 2.14 | 1.39 | -0.253 | 2.46 | 0.686 | 3.95
TCGAGTAGGTTACCGATGGGGCATTCAGCTTTCT | 3.39 | 2.48 | -0.681 | -0.945 | -0.276 | -0.00678 | -0.759 | 0.377 | -0.625 | 0.88
TCAAGTTGGTCACGGAGGTCACACACGACGGGTA | 2.45 | 3.99 | 1.48 | 0.93 | 2.72 | 4.35 | 1.65 | 4.61 | 1.86 | 3.98
TCTATTAGTTGAAGGTCAACCGACGAGTCCGTTT | 2.82 | 2.45 | 1.21 | 0.836 | 3.86 | 4.22 | 2.78 | 4.4 | 3.23 | 4.02
TGAATGAGGTTAAAGATCAGGGCACGTGGCGTCG | 2.37 | 3.82 | 1.31 | 1.27 | 0.587 | 2.32 | 0.062 | 3.3 | 0.14 | 2.41
